Read-outs that look alike come from different tables or passages of the source.

Drawing on publication PMC11062922 (Nature Chemical Biology, 2023), this text covers potency estimated from few doses for eleven compounds.

Holding throughout (set-up): species or system human, MV4-11 + K-562 + COLO205 + SK-N-BE2 + OVCAR-8
In one assay the test system is DYRK1A. The following applies: read-out: apparent Kd, compound concentrations: 100 nM and 1000 nM (sheet 'Samples'), n = 1.
The next assay has as its system LATS1. As to conditions: read-out: apparent Kd, n = 1.
A further assay concerns CDK7. The following applies: read-out: apparent Kd, n = 1.
The test system of a further assay is ERCC2. The following applies: read-out: apparent Kd, n = 1.
The next assay concerns FER. The following applies: read-out: apparent Kd, n = 1.
The test system of another assay is MARK4. As to conditions: read-out: apparent Kd, n = 1.
The test system of the next assay is PRKAA1. The following applies: read-out: apparent Kd, n = 1.
For a further assay, the system named is PRKAG1. The following applies: read-out: apparent Kd, n = 1.
For a further assay, the system named is PRKCQ. As to conditions: read-out: apparent Kd, n = 1.
For another assay, the system named is PTK2. The following applies: read-out: apparent Kd, n = 1.
The subject of a further assay is STK10. The following applies: read-out: apparent Kd, n = 1.
The subject of another assay is CDKL5. The following applies: read-out: apparent Kd; compound concentrations:100 nM and 1000 nM (sheet 'Samples'); n = 1.
For the next assay, the system named is PIP4K2C. The following applies: read-out: apparent Kd, n = 1.
In another assay the test system is PLK4. As to conditions: read-out: apparent Kd, n = 1.
The test system of another assay is PTK2B. The following applies: read-out: apparent Kd, n = 1.
For the next assay, the system named is RPS6KA6. As to conditions: read-out: apparent Kd, n = 1.
Another assay relates to MYLK3. As to conditions: read-out: apparent Kd; compound concentrations:100 nM and 1000 nM (sheet 'Samples'); n = 1.
For a further assay, the system named is PRKD3. The following applies: read-out: apparent Kd, compound concentrations: 100 nM and 1000 nM (sheet 'Samples'), n = 1.
The test system of a further assay is PRKCD. The following applies: read-out: apparent Kd, n = 1.
In a further assay the test system is PRKD2. The following applies: read-out: apparent Kd; compound concentrations: 100 nM and 1000 nM (sheet 'Samples'), CATDS: 3.1729313210787799E-2; n = 1.
[1] abbreviates: compound concentrations:100 nM and 1000 nM (sheet 'Samples').

Turning to `CCn1c(-c2nonc2N)nc2c(C#CC(C)(C)O)nc(OC[C@@H](N)c3ccccc3)cc21` [GSK938890A], the potency estimated from few doses in the assay with DYRK1A (CATDS: 4.9269048258553202E-2) was 2060 nM; in the assay with LATS1 (compound concentrations: 100 nM and 1000 nM (sheet 'Samples'), CATDS: 6.3165054409109203E-2) it was 513 nM.
Turning to `CN(c1ccc(NC(=O)N2CCN(CCCN3CCOCC3)CC2)cc1)c1ccnc(Nc2ccc(CS(C)(=O)=O)cc2)n1.Cl` [GW830899A], the potency estimated from few doses was 560 nM in the assay with CDK7 (compound concentrations: 100 nM and 1000 nM (sheet 'Samples'), CATDS: 3.2126813899460802E-2); 471 nM with ERCC2 (compound concentrations: 100 nM and 1000 nM (sheet 'Samples'), CATDS: 3.5571834197337601E-2); 940 nM with FER (compound concentrations: 100 nM and 1000 nM (sheet 'Samples'), CATDS: 2.4500715622852599E-2); 1290 nM with MARK4 (compound concentrations: 100 nM and 1000 nM (sheet 'Samples'), CATDS: 2.1363637318540001E-2); 909 nM in the assay on PRKAA1 (compound concentrations: 100 nM and 1000 nM (sheet 'Samples'), CATDS: 2.4895545924416802E-2); 1020 nM in the assay with PRKAG1 (compound concentrations: 100 nM and 1000 nM (sheet 'Samples'), CATDS: 2.3560969184091798E-2). Further, the potency estimated from few doses in the assay on PRKCQ (compound concentrations: 100 nM and 1000 nM (sheet 'Samples'), CATDS: 2.35958557762035E-2) was 1020 nM; with PTK2 (compound concentrations: 100 nM and 1000 nM (sheet 'Samples'), CATDS: 2.9725199889124199E-2), 643 nM.
Regarding `Cc1ccc(Nc2ccnc(Nc3ccc4c(c3)CS(=O)(=O)C4)n2)cc1O.Cl` [GW579362A], the potency estimated from few doses with STK10 (compound concentrations: 100 nM and 1000 nM (sheet 'Samples'), CATDS: 3.2691719677524503E-2) is 950 nM.
`CC(C)N1CCC(n2cnc(-c3ccc(F)cc3)c2-c2ccnc(N)n2)CC1` [SB-223132]: the potency estimated from few doses with CDK7 (setting [1]) was 310 nM; in the assay with CDKL5, 1520 nM; with ERCC2 (setting [1]), 206 nM; in the assay with FER (setting [1]), 358 nM; in the assay on PIP4K2C (setting [1]), 1200 nM; with PLK4 (setting [1]), 757 nM. Also, the potency estimated from few doses was 631 nM in the assay with PRKAA1 (setting [1]); 884 nM in the assay on PRKAG1 (setting [1]); 378 nM in the assay on PTK2B (setting [1]); 433 nM in the assay on PTK2 (setting [1]); 466 nM in the assay with RPS6KA6 (setting [1]); 2020 nM in the assay on STK10 (setting [1]).
On to `CNC(=O)c1ccccc1Nc1nc(Nc2ccc(N3CCOCC3)cc2)ncc1Cl.Cl` [GSK1576028A], for which the potency estimated from few doses was 484 nM with FER (setting [1]); 132 nM with LATS1 (setting [1]); 1370 nM in the assay on MARK4 (setting [1]); 786 nM with MYLK3; 13.4 nM in the assay with PLK4 (setting [1]); 629 nM with PRKAA1 (setting [1]). Also, the potency estimated from few doses in the assay with PRKAG1 (setting [1]) is 461 nM; with PTK2B (setting [1]), 41.8 nM; in the assay on PTK2 (setting [1]) it was 8.08 nM; with STK10 (setting [1]), 681 nM.
On to `Cl.Nc1c(C(=O)c2cccc(C#CCN3CCCCC3)c2)cnn1-c1ccc(F)cc1` [RO1154461-001], for which the potency estimated from few doses in the assay on CDK7 (compound concentrations: 100 nM and 1000 nM (sheet 'Samples'), CATDS: 4.6552483673456102E-2) was 74.1 nM; in the assay with ERCC2 (compound concentrations: 100 nM and 1000 nM (sheet 'Samples'), CATDS: 5.2130998617594002E-2) it was 63.2 nM; in the assay with FER (compound concentrations: 100 nM and 1000 nM (sheet 'Samples'), CATDS: 4.9023130772968097E-2) it was 68.9 nM; in the assay with LATS1 (compound concentrations: 100 nM and 1000 nM (sheet 'Samples'), CATDS: 1.0207334677420601E-2), 1780 nM; in the assay on MARK4 (compound concentrations: 100 nM and 1000 nM (sheet 'Samples'), CATDS: 1.0984902394488599E-2), 1350 nM; with PIP4K2C (compound concentrations: 100 nM and 1000 nM (sheet 'Samples'), CATDS: 1.00291751764076E-2), 1910 nM. For the same compound, the potency estimated from few doses in the assay on PLK4 (compound concentrations: 100 nM and 1000 nM (sheet 'Samples'), CATDS: 1.52727578092353E-2) is 534 nM; in the assay with PRKAA1 (compound concentrations: 100 nM and 1000 nM (sheet 'Samples'), CATDS: 1.6696552241267201E-2), 436 nM; in the assay on PRKAG1 (compound concentrations: 100 nM and 1000 nM (sheet 'Samples'), CATDS: 3.6022361277962302E-2), 108 nM; with PRKCQ (compound concentrations: 100 nM and 1000 nM (sheet 'Samples'), CATDS: 1.06314955132201E-2), 1520 nM; in the assay with PRKD3 (CATDS: 9.8039284052072601E-3), 2110 nM; with PTK2B (compound concentrations: 100 nM and 1000 nM (sheet 'Samples'), CATDS: 4.70772148713983E-2) it was 72.9 nM. Moreover, the potency estimated from few doses was 333 nM in the assay with PTK2 (compound concentrations: 100 nM and 1000 nM (sheet 'Samples'), CATDS: 1.89593095974224E-2); 303 nM in the assay with RPS6KA6 (compound concentrations: 100 nM and 1000 nM (sheet 'Samples'), CATDS: 1.98632860807328E-2); 1910 nM in the assay with STK10 (compound concentrations: 100 nM and 1000 nM (sheet 'Samples'), CATDS: 1.0028252220669101E-2).
In the case of `CCn1c(-c2nonc2N)nc2c(C#CC(C)(C)O)nc(OCCNC)cc21.Cl` [GSK949675A], the potency estimated from few doses with LATS1 (setting [1]) is 401 nM; in the assay with PRKCQ (setting [1]) it was 1680 nM.
`CCn1c(-c2nonc2N)nc2c(C#CCN)ncc(OCCCN)c21.O=C(O)C(F)(F)F` [GSK561866B]: the potency estimated from few doses with LATS1 (compound concentrations: 100 nM and 1000 nM (sheet 'Samples'), CATDS: 0.187665654048491) was 38.9 nM.
In the case of `CCn1c(-c2nonc2N)nc2c(-c3ccccc3)ncc(OCCCN)c21.CCn1c(-c2nonc2N)nc2c(-c3ccccc3)ncc(OCCCN)c21.O=C(O)C(F)(F)F.O=C(O)C(F)(F)F` [GSK260205A], the potency estimated from few doses with LATS1 (compound concentrations: 100 nM and 1000 nM (sheet 'Samples'), CATDS: 3.5695697906411097E-2) was 734 nM; in the assay with PRKCD (compound concentrations: 100 nM and 1000 nM (sheet 'Samples'), CATDS: 3.0969413640761199E-2), 1160 nM; with PRKD2, 1070 nM; with PRKD3 (CATDS: 2.8953203938898799E-2) it was 1510 nM.
With `CCn1c(-c2nonc2N)nc2c(C#CC(C)(C)O)nc(OCCN)cc21.CCn1c(-c2nonc2N)nc2c(C#CC(C)(C)O)nc(OCCN)cc21.Cl.Cl` [GSK902056A], the potency estimated from few doses with LATS1 (setting [1]) is 70.2 nM; in the assay on PRKCD (setting [1]) it was 373 nM; in the assay with PRKCQ (setting [1]), 50.9 nM.
In the case of `O=C1N=C(Nc2ccccc2)S/C1=C\c1ccc2ncccc2c1` [RO4493940-000], the potency estimated from few doses in the assay on DYRK1A (CATDS: 0.176247651150404) was 1930 nM.
